From PubChem BioAssay AID1851 (National Center for Advancing Translational Sciences (NCATS), 2009) come the findings set out here.

One may read the AC50 as the concentration at which the activity in the assay is half-maximal.

Several values for one entry are separate records, joined by “and”; a condition that tells them apart may be missing. Identical values can stand only once. Out of some 16,000 compounds screened, about 2,600 (16%) were called active. About 20% were inconclusive and are not listed. Calls follow the shape of the dose curve; as a rule, active = well fitted curve in the direction sought with a large enough effect; inconclusive = small, poorly fitted or top-dose-only effect, or effect the other way; inactive = no such curve, though single readings can be large or run the other way. These entries were drawn from the full list. Some structures have more than one record in an assay (separate samples or runs), and their calls can disagree.
% is scaled to controls: 0 for no effect and ±100 for the full control effect.

The target in the assay is Cytochrome P450 2D6 (Homo sapiens) (UniProt P10635). Nature of the assay: Cytochrome panel assay with activity outcomes. The settings on record: recombinant CYP, pro-luciferin dealkylation, luminescence, p450-cyp2d6; series mostly up to 57.1 µM; activity, negative = inhibition: at the top concentration.
Cytochrome P450 2D6 (Homo sapiens), sequence (P10635 whole entry, looked up): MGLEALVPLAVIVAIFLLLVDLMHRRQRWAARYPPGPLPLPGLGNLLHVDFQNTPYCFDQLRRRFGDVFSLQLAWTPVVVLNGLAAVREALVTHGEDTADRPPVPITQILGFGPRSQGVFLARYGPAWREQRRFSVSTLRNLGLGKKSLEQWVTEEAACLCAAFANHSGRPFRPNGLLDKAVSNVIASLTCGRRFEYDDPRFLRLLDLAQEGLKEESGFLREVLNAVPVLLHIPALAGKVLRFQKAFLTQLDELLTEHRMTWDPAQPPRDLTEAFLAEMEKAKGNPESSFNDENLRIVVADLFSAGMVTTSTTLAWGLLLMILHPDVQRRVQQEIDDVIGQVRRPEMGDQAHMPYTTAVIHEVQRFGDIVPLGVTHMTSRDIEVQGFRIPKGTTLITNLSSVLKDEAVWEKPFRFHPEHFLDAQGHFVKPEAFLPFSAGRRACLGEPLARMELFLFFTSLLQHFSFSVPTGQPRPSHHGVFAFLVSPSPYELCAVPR
In the case of `Cc1noc(C)c1-c1nccc(Nc2ccc(F)cc2)n1`, the “activity, negative = inhibition” value is 4.6% (inactive).
On the same count and under the same terms, for `CCN=C(N)CSS(=O)(=O)O` the value was -8.26% [at 11.4 µM] (inactive).
Take `O=C(NCc1ccccc1)c1onc(CSc2ccc(F)cc2)c1C(=O)NCCCN1CCOCC1`: the AC50 is 10 µM (active).
Take `Cn1c(=O)c2c(n(Cc3ccccc3)c1=O)NC(=O)C2CC(=O)NCc1cccc(Cl)c1` (configuration not stated): the “activity, negative = inhibition” value is -23.2% (inactive).
On to `Cc1[nH]c(=O)c(C(=O)/C=C/c2ccccc2F)c2c1CCCC2`, for which the “activity, negative = inhibition” value is -24.7% (inactive).
Turning to `c1ccc2nc(-c3ccncc3)ccc2c1`, the AC50 was 15.8 µM (active).
Turning to `N[C@@H](C(=O)O)c1ccc(C(=O)O)c(C(=O)O)c1`, the AC50 is 7.94 µM (active) and inactive.
`N=C(N)SCCc1cnc[nH]1`: the concentration at half-maximal activity (AC50) was 25.1 µM (active) and 6.31 µM (active).
In the case of `Cn1c(=O)c(CCc2ccccc2)nc2cncnc21`, the “activity, negative = inhibition” value is -15% (inactive).
For `COc1ccc(CSC2=C(C#N)C(=O)NC3(CCCCC3)S2)cc1`, the “activity, negative = inhibition” value was -3.33% [at 11.4 µM] (inactive).
Same read-out and setting: for `CN1CC[C@@]2(CCCN(C(=O)c3cccn3C)C2)C1` the value was -2.76% (inactive).
On to `CCN(CC)C(=O)Cn1cnc([N+](=O)[O-])n1`, for which the “activity, negative = inhibition” value is 7.11% (inactive).
In the case of `COC(=O)N1CCC2(CC1)CN(c1ccccc1)C2`, the “activity, negative = inhibition” value was -4.45% (inactive).
Same read-out and setting: the same measure for `O=c1c(-c2cccs2)nc2cnc(N3CCOCC3)nc2n1-c1ccccc1`: -9.01% (inactive).
With `O=c1c(-c2ccccc2)nc2cncnc2n1Cc1ccccc1Cl`, the “activity, negative = inhibition” value was -6.57% (inactive).
On to `CCOc1ccc(-c2nnc3ccc(SC)nn23)cc1`, for which the “activity, negative = inhibition” value is -16.4% (inactive).
Same read-out and setting: for `Cc1ccc(S(=O)(=O)ON=C2CCN(S(=O)(=O)c3ccccc3)CC2)cc1` the value was -26.8% (inactive); for `CCN(c1ccc(NC(=O)COC(=O)c2ccc3ccccc3n2)cc1)C(C)C`, -23.3% (inactive); for `NS(=O)(=O)c1cc(Cl)c(Cl)c(S(N)(=O)=O)c1`, -1.87% [at 25.6 µM] (inactive).
For `CCN(CC)CCC[C@H](C)Nc1c2ccc(Cl)cc2nc2ccc(OC)cc12`, the AC50 is 200 nM (active) and 126 nM (active).
Regarding `CC1=Nc2ccccc2/C1=C\c1nc(-c2ccc(C(F)(F)F)cc2)oc1O`, the “activity, negative = inhibition” value is -8.17% (inactive).
Turning to `CC[C@@]12CCCN3CCc4c(n(c5ccccc45)[C@](O)(C(=O)OC)C1)[C@H]32`, the AC50 result was “inactive and 251 nM (active)”.
As to `CCOC(=O)C1CCCN(C(=O)CCn2nc(-c3ccccc3)ccc2=O)C1` (configuration not stated), the “activity, negative = inhibition” value is -20.7% (inactive).
`NC(=S)NCCC[C@@H](N)C(=O)O`: the “activity, negative = inhibition” value is -2% (inactive).
Same read-out and setting: for `O=C(c1ccc(Cl)cc1)N1CCCC(c2ccccc2)=N1` the value was -18.1% (inactive); for `OC[C@@H](O)[C@@H](O)[C@@H](O)[C@@H](O)c1nc2ccc(Cl)cc2[nH]1`, 19.4% [at 11.4 µM] (inactive); for `Nc1ccc(C(=O)N/N=C/c2ccccc2)cc1`, 7.05% (inactive).
